# DAT uptake mod = modulates human dopamine transporter uptake under cocaine; Q01959; LLC-PK1 hDAT cells, [14C]-dopamine uptake with cocaine IC80; actives deviate in either direction; B-score at 10 µM; hit rate 1.3% among 110,000;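 active = Z score or B-score, a plate-position-corrected score, falls beyond the plate's 99.7% confidence bounds, in either direction; inactive = both scores lie inside the 99.7% bounds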;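 also: scored against the spread of the other compound wells on the same plate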
# Target sequence (Q01959 whole entry, looked up): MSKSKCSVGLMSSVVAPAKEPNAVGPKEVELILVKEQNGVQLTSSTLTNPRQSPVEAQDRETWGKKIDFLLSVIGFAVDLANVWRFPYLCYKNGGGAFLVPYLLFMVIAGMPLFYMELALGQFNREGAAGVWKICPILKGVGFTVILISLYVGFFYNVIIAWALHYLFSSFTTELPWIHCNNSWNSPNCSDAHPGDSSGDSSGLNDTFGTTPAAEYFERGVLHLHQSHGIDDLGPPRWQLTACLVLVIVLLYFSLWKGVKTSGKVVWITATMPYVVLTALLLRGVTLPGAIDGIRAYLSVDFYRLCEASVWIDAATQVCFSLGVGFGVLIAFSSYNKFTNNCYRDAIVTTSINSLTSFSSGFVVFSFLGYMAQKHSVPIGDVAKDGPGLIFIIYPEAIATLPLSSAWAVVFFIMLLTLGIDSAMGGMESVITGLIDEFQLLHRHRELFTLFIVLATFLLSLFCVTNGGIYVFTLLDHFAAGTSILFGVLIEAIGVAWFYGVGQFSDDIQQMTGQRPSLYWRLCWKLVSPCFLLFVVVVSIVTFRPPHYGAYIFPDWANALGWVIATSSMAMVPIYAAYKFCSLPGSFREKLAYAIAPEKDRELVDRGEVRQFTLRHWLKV
# PKA kinase inh = PKA (human) kinase inhibition | P17612 | PKA Kemptide phosphorylation, Kinase-Glo ATP luminescence | inhibition, % at 6 µM | hit rate 0.1% among 65,000 | AID 524;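 active = inhibition above the screen-wide mean inhibition plus 3 SD, cut at about 21% in these data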
# D1 allo mod = D1 dopamine receptor (human) allosteric modulation; HEK293 D1, CRE-luciferase, dopamine EC30 potentiation; actives deviate in either direction; B-score at 10 µM; hit rate 5.9% among 58,000; AID 641;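 active = luminescence count or its row- and column-corrected plate score outside the 99.7% band of the plate's sample wells, on either side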
# JNK3 inh = inhibitors of human JNK3 kinase; AID 746; P53779; inhibition, % at 8 µM; hit rate 0.61% among 60,000; purified JNK3 kinase activity, HTS; in the data active = inhibition above about 17%;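 also: 0% = DMSO and 100% = reference inhibitor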
# ROCK2 inh = inhibitors of human Rho kinase 2; purified ROCK2, Kinase-Glo ATP depletion luminescence; hit rate 0.35% among 60,000; AID 604; inhibition, % at 6 µM; O75116;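 active = inhibition above the screen-wide mean inhibition plus 3 SD, cut at about 18% in these data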;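 also: plate controls were DMSO wells for no effect and Y-27632 control wells after no-enzyme background subtraction for full effect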
# Active calls of the source: *; . = not tested or not shown; ! = not confirmed by another sample. Only a selection was taken, and hits are over-represented in it overall.
SMILES,DAT uptake mod,PKA kinase inh,D1 allo mod,JNK3 inh,ROCK2 inh
O=C(Cn1c(=O)c2c(ncn2C2CCCC2)n(Cc2ccccc2)c1=O)N1CCc2ccccc21,1,9,-4.8*,-1,5
CC1CCCCN1S(=O)(=O)c1ccc2c(c1)oc(=O)n2CC(=O)O (configuration not stated),-2.3*,16,-0.45,1,8
CCN1CCN(Cc2nc3c(c(=O)n(C)c(=O)n3C)n2CCCc2ccccc2)CC1,.,-7,.,.,.
CC(NC(=O)CN1CCC(C(N)=O)CC1)c1ccccc1 (configuration not stated),-8.1*,9,-0.003,-1,1
Clc1ccc(-c2nnc(N3CCCC3)nn2)cc1,0.19,0,-2.5*,.,.
c1ccc(-c2noc(-c3ccc4ccccc4c3)n2)nc1,0.26,-3,-4.4*,-3,-14
O=C(/C=C/NNC(=O)c1ccccc1)c1ccccc1,0.59,.,.,.,.
CCO[C@H]1OC(C(=O)O)=C[C@@H](c2ccccc2)[C@@H]1CCCO,-0.65,.,.,.,.
CC(C)C1N=C2c3ccccc3N=C(SCc3cc(=O)n4cc(Cl)ccc4n3)N2C1=O (configuration not stated),-7.1*,4,3.2,-1,1
Cc1ccc(-c2c(C)sc(=NC(=O)c3ccco3)n2C)cc1,-0.13,.,.,.,.
CC1CCN(C(=O)c2ccc(CSc3nc4ccncc4n3Cc3ccc(F)cc3)cc2)CC1,3.5*,.,.,.,.
CC(C)c1ccc(NC(=O)CN(Cc2ccccc2)S(C)(=O)=O)cc1,3*,.,.,.,.
CCOC(=O)CCC(NC(=O)c1ccc(NCN2C(=O)c3ccccc3C2=O)cc1)C(=O)OCC (configuration not stated),-0.22,-7,-0.81,28*,-3
CC(C)Cn1c(SCC(=O)NCc2ccc(Cl)cc2)nnc1-c1cccc(S(=O)(=O)N2CCOCC2)c1,0.43,.,.,.,.
Cc1ccc(S(=O)(=O)NC(=O)c2ccc(Br)o2)cc1,-0.63,.,.,.,.
Cc1ccc(-n2c(=O)[nH]cc(C(=O)Nc3ccc4c(c3)OCCO4)c2=O)cc1,0.75,9,-5*,-1,4
CC1(C)CC(=O)C2=C(C1)N(c1cccc(O)c1)C1=C(C2)C(=O)CC(C)(C)C1,-0.63,1,5.6*,2,-1
O=C1C=C(c2ccc(Cl)cc2)OC2(CCCC2)O1,-2.6*,.,.,.,.
O=S(=O)(NCc1ccccc1)c1ccccc1Br,0.16,.,.,.,.
COc1ccc(N(C(=O)Cn2nnc3ccccc32)C(C(=O)NCc2ccco2)c2ccc(C)o2)cc1 (configuration not stated),3.1*,1,-0.18,-8,0
CCC1CCCCN1C(=O)Cn1c(=O)oc2ccccc21 (configuration not stated),0.028,4,0.073,.,.
COC(=O)c1cc(OC)c(OC)cc1NC(=O)c1ccoc1C,-0.54,2,1.2,3,2
CCn1nnnc1SCC(=O)N1CCCc2ccccc21,-0.21,.,.,.,.
CCn1c(CCNC(=O)c2ccc(OC)c(OC)c2)nc2ccccc21,0.83,7,-4.9*,.,.
Cc1ccc2nsnc2c1S(=O)(=O)N1CCCC1,0.13,11,0.16,0,5
SMILES,DAT uptake mod,PKA kinase inh,D1 allo mod,JNK3 inh,ROCK2 inh
COCCN1Cc2cccc(C(=O)NCc3ccccn3)c2C1=O,-0.26,8,1.3,0,3
CCOC(=O)c1oc2cccc(O)c2c1C,1.8,.,.,.,.
CSc1nc(NC(C)=O)nc(C)c1Cl,0.61,-3,.,-8,-1
CCOC(=O)c1c(C)[nH]c(C(=O)O)c1C,-1,-2,-0.21,-7,-1
Cc1nc2c(-c3ccc(F)cc3)c(C)nn2c(C)c1CCC(=O)NC(C)CCc1ccco1 (configuration not stated),1.2,-6,-3.3*,-6,-2
Cc1ccc2c(c1)C(N1CCCC1=O)CC(c1ccco1)N2 (configuration not stated),0.39,-5,-4.4*,-7,-31
COCc1nnc(NS(=O)(=O)c2c(C)cc(C)cc2C)s1,-1,.,.,.,.
CCCCN(N=Nc1nonc1OC)c1nonc1OC,-0.028,.,.,.,.
c1ccc(-c2noc(-c3ccncc3)n2)nc1,-0.038,-17,-1.2,3,-31
CCCCOC(=O)Nc1cc(C(=O)OC)ccc1C(=O)OC,1.7,1,-7*,1,2
CCn1c(SCC(=O)Nc2cc(C)on2)nc2sc(C)c(C)c2c1=O,.,9,6.9*,2,5
Cc1c(CN(C)C(=O)c2sc3cc(Cl)ccc3c2Cl)cnn1C,1.8,.,.,.,.
COc1ccc(CCN(C)C(=O)CN2C(=O)c3ccccc3S2(=O)=O)cc1OC,-0.058,0,.,-6,-6
COc1ccc(Cl)cc1S(=O)(=O)N1CCN(C(=O)COc2ccccc2)CC1,0.19,0,2,-3,0
c1ccc(Cn2ncc3c(NCc4ccco4)ncnc32)cc1,2,4,-0.14,0,-1
Cc1onc(-c2ccccc2Cl)c1C(=O)N1C=CC(C(F)(F)Cl)=NCC1,0.56,.,.,.,.
CCN(CC)CCCN1C(=O)C(O)=C(C(C)=O)C1c1ccc(OC)cc1OC (configuration not stated),.,0,0.17,0,1
CN(C)c1ccc(C=Nc2cnn(C)c2C(N)=O)cc1,1.8*,-5,.,-11,-2
Cc1cccn2c(=O)c(C=NCc3ccco3)c(Nc3ccc(Cl)cc3)nc12,.,4,0.5,4,2
COc1ccccc1N1CCN(CC(O)c2ccc3cc[nH]c3c2)CC1 (configuration not stated),-1.2,-10,-2.6*,8,-1
O=C(Nc1ccccc1)c1ccccc1NC(=O)C1CCCCC1,-0.25,.,.,.,.
Cn1c(CCCNC(=O)c2ccccc2)nc2ccccc21,-0.81,-6,-3.5*,.,.
Cc1nc(NC(=O)c2ccccc2)sc1-c1csc(Nc2ccc(Cl)cc2Cl)n1,2.4*,.,.,.,.
Cc1ccccc1-n1nc(C)c2cc(C(=O)NCc3cccnc3)sc21,-0.047,3,-4.7*,57*,0
Nc1nc(CSCCO)nc(Nc2ccccc2)n1,0.26,.,.,.,.
SMILES,DAT uptake mod,PKA kinase inh,D1 allo mod,JNK3 inh,ROCK2 inh
CC(C)(C)OC(=O)N1CCC[C@H]1c1nnc(SCc2ccc(Cl)cc2Cl)o1,-2.1*,6,-1.3,1,7
COC(=O)Nc1ccc(S(=O)(=O)N2CCCC(C(=O)Nc3cccc4c3OCCO4)C2)cc1 (configuration not stated),-0.41,6,-1.2,2,5
N#C/C(=N\O)c1nc(-c2ccccc2)cs1,-5.2*!,0,.,4,-9
O=C1NC(O)(c2ccccc2)Oc2ccccc21 (configuration not stated),-0.17,.,.,.,.
N#Cc1c(NC(=O)CSc2ncn[nH]2)sc2c1CCCCC2,0.3,3,-4.6*,0,-1
O=S(=O)(Nc1ccc(O)c(CN2CCCCC2)c1)c1ccccc1,1.6*,1,0.035,-3,-8
COc1ccc(CSc2nnc(Cc3sc(-c4ccccc4)nc3-c3ccccc3)o2)cc1,0.18,.,.,.,.

# Bioassay records: PubChem, several laboratories
